Assay results reported in ChEMBL document CHEMBL3988442, “University of Dundee, Small-Polar-MMV Screening Library” (2021).
The whole screen tested about 69,000 compounds, of which about 950 (1.4%) showed an effect of 50% or more. The full list was thinned out, with strong results kept by preference.

The compounds below were run on Mycobacterium tuberculosis (assay: Cornell M. t heat shock assay; also: in the data most compounds retested in dose-response had high values).
Format: functional, organism-based
Design: dose or concentration left out as unconfirmed

| Structure (SMILES) | Percent Effect |
| --- | --- |
| Fc1cnc(N2CCCC3(COCCN(c4nccs4)C3)C2)nc1.O=C(O)C(F)(F)F.O=C(O)C(F)(F)F (stereo not drawn) | 4.049% |
| CSc1ccc(CNC2CCN(CCc3ccncc3)CC2)cc1 | 5.943% |
| CC(=O)N1CCC[C@@H](NCc2c[nH]c3ccccc23)[C@@H]1c1ccc(C)s1.Cl | 67.48% |
| Cn1cccc1CN1CCc2ncnc(-c3cccnc3)c2CC1 | -25.32% |
| COc1cc(NCC(c2ccccn2)N(C)C)ncn1 (stereo not drawn) | 7.48% |
| CN1CCN(C(=O)Cn2nc(C(F)(F)F)c(Br)c2C2CC2)CC1 | 82.35% |
| COc1cccc(CC2CCCN2Cc2nccn2C)c1 (stereo not drawn) | 0.2214% |
| CN(C(=O)C1CCCCC1)[C@@H]1CCC[C@@H](N2CCOCC2)[C@@H]1O | -6.532% |
| Cc1cc(NC2CCN(Cc3ccccn3)CC2)n2nc(C)c(C)c2n1 | 3.704% |
| CCc1nnc2n1CCN(Cc1ncc(-c3ccc(Cl)cc3)o1)C2 | -1.022% |
| Cn1cc(CN2CCC3(CCCN3Cc3cccnc3)CC2)cn1.O=C(O)C(F)(F)F.O=C(O)C(F)(F)F.O=C(O)C(F)(F)F | -39.86% |
| Cc1ccc(C)c(-n2cc(CN3CCOCC3)c(-c3ccccc3)n2)c1 | 9.683% |
| O=C(O)C(F)(F)F.O=C1NCCN(CC2CC2)C12CCN(Cc1ccccc1)CC2 | -29.41% |
| Cc1ncc(CNC(C)(C)CO)c2cc(C(=O)c3ccc(Br)cc3)oc12 | 39.89% |
| CC(=O)Nc1nc(C(=O)NC(C)c2ccc(F)cc2)cs1 (stereo not drawn) | 8.426% |
| O=C(O)C(F)(F)F.O=C([C@H]1C[C@@H]2CCN(C3CCOCC3)C[C@H]2O1)N1CCCC1 | -29.11% |
| Cc1ccc(-c2cc(C(=O)NCCC3=CCCCC3)[nH]n2)o1 | 46.03% |
| CC(C)(C)n1cc(C(=O)NCCCn2ccnc2)c2cccnc21 | -4.729% |
| Cc1ccc2c(c1)C(NCc1ncnn1C)CC2 (stereo not drawn) | -20.52% |
| O=C(O)C(F)(F)F.O=C1N(CC2CC2)CCC12CCN(c1ncccn1)CC2 | -22.74% |
| CC(c1ccccn1)N(C)Cc1cccc(C(=O)Nc2nccn2C)c1 (stereo not drawn) | 74% |

| Structure (SMILES) | Percent Effect |
| --- | --- |
| CN(C)C(=O)COC[C@@H]1CC[C@H]2[C@H](CCN2c2ccccn2)O1.O=C(O)C(F)(F)F | -1.761% |
| O=C(NCc1ccccn1)[C@H]1COC[C@H]2CN(C3CCCC3)C[C@H]21.O=C(O)C(F)(F)F.O=C(O)C(F)(F)F | -26.6% |
| CCN(CC)c1ccc2ccc(C(=O)O)cn12 | 4.754% |
| Cc1nc[nH]c1CN1C[C@@H]2CC[C@H](C1)N(C(=O)CCn1cncn1)C2 | 2.899% |
| OCC1CCCN1c1cc(N2CCC(OC3CCCC3)CC2)ncn1 (stereo not drawn) | 105.5% |
| Cc1cccc(-c2nnn3c2COC(CNCc2nccs2)C3)c1.O=C(O)C(F)(F)F (stereo not drawn) | -29.09% |
| COCCC(=O)N1CC2(CCN(Cc3ccccc3Cl)CC2)C1.O=C(O)C(F)(F)F | 12.96% |
| NC(=O)N1CCC2(CC1)CN(Cc1cccnc1)C(=O)CO2.O=C(O)C(F)(F)F | -31.58% |
| CC(CNCc1ccc(Br)cc1)Oc1ccccn1.Cl (stereo not drawn) | -4.228% |
| O=C(O)C(F)(F)F.O=C(O)C(F)(F)F.O=C(c1cccc(F)c1)N1CCN2C[C@H](OCc3cccnc3)C[C@H]2C1 | -1.159% |
| O=C(c1ccccc1)N1CC[C@H]2C[C@H](c3nnc(C4CC4)o3)O[C@@H]2C1 | 57.91% |
| O=C(O)C(F)(F)F.O=C(O)c1c(-c2cccnc2)ncc2c1CCN(CC1CCOC1)C2 (stereo not drawn) | -9.377% |
| Cl.O=C(NC1CCCC1)c1ccc(C2CCCNC2)nc1 (stereo not drawn) | -7.361% |
| CC(C)c1nc(CSc2nnc(-c3cccs3)n2CC(N)=O)no1 | 87.51% |
| Cc1cc2nc(C(C)C)cc(NCc3ccncc3)n2n1 | 10.36% |
| CN(Cc1nc2ccccc2c(=O)[nH]1)C1CC(=O)N(C2CC2)C1=O (stereo not drawn) | 51.11% |
| Fc1ccccc1CN1CCC(c2noc(-c3ccccn3)n2)CC1 | 13.63% |
| Cc1cc(CN2CC[C@H]3C(=O)N(c4ccccc4)CCO[C@H]3C2)no1.O=C(O)C(F)(F)F | -6.692% |
| CC[C@@H]1N(Cc2ccoc2)CCC[C@]12CCC(=O)N2CCOC.O=C(O)C(F)(F)F | -21.47% |
| Cl.Cl.c1cncc(OC[C@@H]2CCC[C@@]23CNCCO3)c1 | -0.8406% |
| CC(C)C1Nc2ccccc2C(=O)N1CC(=O)Nc1nc2c(s1)CCC2 (stereo not drawn) | -0.3209% |

| Structure (SMILES) | Percent Effect |
| --- | --- |
| OC1CCN(CCNc2ncc3c(n2)CCN3c2ccccc2)CC1 | -5.755% |
| Cc1ccc2c(n1)N(Cc1cccnc1)CCN(C(=O)C1CC1)C2.O=C(O)C(F)(F)F.O=C(O)C(F)(F)F | -27.88% |
| CCN1Cc2cc(F)ccc2N(C(=O)C2CCC2)CCC1=O | 57.03% |
| CS(=O)(=O)NC[C@]12COC[C@H]1CN(Cc1ccc3c(c1)OCO3)C2.O=C(O)C(F)(F)F | 3.977% |
| CSc1nc(N)c2c(n1)N=C1COC(O)=C1C2c1cccc(O)c1 (stereo not drawn) | 4.116% |
| CCN1CC(O)CN(C(=O)c2ccc(SC)cc2)CC1=O (stereo not drawn) | 25.41% |
| CC1=N[C@@]2(CC[C@@H]3CN(Cc4ccc(C)cc4)C[C@@H]32)C(=O)N1CC1CC1.O=C(O)C(F)(F)F | 0.8614% |
| COc1ccc(Cl)cc1CS(=O)(=O)Cc1noc(C)n1 | -24.6% |
| COCCN1C(=O)CC(N2CCN(c3ccccc3)CC2)C1=O (stereo not drawn) | 12.72% |
| O=C(O)CC(O)(CC(=O)O)C(=O)O.c1cncc(-c2nccc(CN3CCC(N4CCCCC4)CC3)n2)c1 | -13.06% |
| CC(C)(C)c1nc(CN2CCCC2c2nnc3ccccn23)no1 (stereo not drawn) | 0.5342% |
| O=C(CCc1ccccc1)NCC1CCN(Cc2ccsc2)CC1 | -20.67% |
| Cc1ccc(C(=O)N2CCn3c(COCC4CC4)cnc3C2C)nc1.O=C(O)C(F)(F)F (stereo not drawn) | -9.703% |
| O=S(=O)(Cc1nc(C2CC2)no1)c1cc(F)ccc1F | 12.65% |
| CCc1ccc2c(C3CN(CC4CCC4)C3)ncn2c1.O=C(O)C(F)(F)F | 59.23% |
| COc1ccccc1C(NCc1ccc(SC)cc1)c1nccn1C (stereo not drawn) | 111.2% |
| Cc1cnn(CC2CN(CCS(=O)(=O)C(F)(F)F)CCO2)c1 (stereo not drawn) | 85.56% |
| COCc1nc(-c2ccnc(N3CCNCC3)n2)no1.Cl.Cl | 24.05% |
| O=C(c1ccsc1)N1CC[C@H]2C[C@@H](c3nnc(C4CC4)o3)O[C@@H]2C1 | 26.95% |
| COc1c[nH]c(C(=O)Nc2nc(C)cs2)cc1=O | 69.04% |
| Cc1noc(C)c1CN(C)C(C)c1cccs1 (stereo not drawn) | 7.19% |
